Measurements from the supplement of paper PMC11732987, “Enantioselective OTUD7B fragment discovery through chemoproteomics screening and high-throughput optimisation” (Communications Chemistry, 2025).

Assays:
Assay in all cases: log2 ratio of Biotin-Ahx-Ub-VS probe labelling (compound/DMSO); higher = less target engagement, active = hit call of the paper (q ≤ 0.05, log2 ratio ≤ -1)
Settings in all cases: treatment time: 3 h
[1] = compound: CCC1N(CCc2sccc12)C(=O)CCl
Method in brief: (§1)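 DUBs in HEK293T lysate were labelled with Biotin-Ahx-Ub-VS (0.5 µM final, 1 h) after a 3 h treatment with compound at 50 or 200 µM or with DMSO, done in triplicate on 495 µg of lysate per sample. NeutrAvidin-enriched proteins were digested with LysC and trypsin and run by diaPASEF LC-MS/MS. Median-normalised label-free quantities gave average base-two log ratios of compound to DMSO by unpaired t-test, restricted to proteins with at least 2 unique peptides.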

[2] = compound: CN1c2ccccc2C(CS1(=O)=O)NC(=O)CCl
Method in brief: as §1

[3] = compound: Cl.ClCC(=O)N1CCc2ncncc2C1
Method in brief: as §1

[4] = compound: Cl.Cn1ncc2C(CCCc12)NC(=O)CCl
Method in brief: as §1

[5] = compound: ClCC(=O)NC1CCOc2ccccc12
Method in brief: as §1

[6] = compound: ClCC(=O)NC1CCCc2ccccc12
Method in brief: (§2)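 Average ratios of compound to vehicle were obtained by unpaired t-test. Beforehand, 495 µg samples of HEK293T lysate in buffer with protease inhibitors were treated in triplicate with compound over a concentration series or vehicle for 3 h, then with 0.5 µM final Biotin-Ahx-Ub-VS for 1 h. Labelled deubiquitinases were NeutrAvidin-enriched, digested and quantified label-free by diaPASEF LC-MS/MS in Spectronaut, normalised to the global median. Values are log2 and cover proteins with at least two unique peptides.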

[7] = compound: ClCC(=O)N[C@@H]1CCCc2ccccc12
Method in brief: as §2

[8] = compound: ClCC(=O)N[C@H]1CCCc2ccccc12
Method in brief: as §2

[9] = compound: CCC1N(CCc2cc(OC)c(Cl)cc12)C(=O)CCl
Method in brief: as §1

[10] = compound: CCCC1N(CCc2cc(OC)c(OC)cc12)C(=O)CCl
Method in brief: as §1

Measured: log2 ratio of Biotin-Ahx-Ub-VS probe labelling

UniProt Q9UGI0
UniProt Q9UGI0, sequence (Q9UGI0 whole entry): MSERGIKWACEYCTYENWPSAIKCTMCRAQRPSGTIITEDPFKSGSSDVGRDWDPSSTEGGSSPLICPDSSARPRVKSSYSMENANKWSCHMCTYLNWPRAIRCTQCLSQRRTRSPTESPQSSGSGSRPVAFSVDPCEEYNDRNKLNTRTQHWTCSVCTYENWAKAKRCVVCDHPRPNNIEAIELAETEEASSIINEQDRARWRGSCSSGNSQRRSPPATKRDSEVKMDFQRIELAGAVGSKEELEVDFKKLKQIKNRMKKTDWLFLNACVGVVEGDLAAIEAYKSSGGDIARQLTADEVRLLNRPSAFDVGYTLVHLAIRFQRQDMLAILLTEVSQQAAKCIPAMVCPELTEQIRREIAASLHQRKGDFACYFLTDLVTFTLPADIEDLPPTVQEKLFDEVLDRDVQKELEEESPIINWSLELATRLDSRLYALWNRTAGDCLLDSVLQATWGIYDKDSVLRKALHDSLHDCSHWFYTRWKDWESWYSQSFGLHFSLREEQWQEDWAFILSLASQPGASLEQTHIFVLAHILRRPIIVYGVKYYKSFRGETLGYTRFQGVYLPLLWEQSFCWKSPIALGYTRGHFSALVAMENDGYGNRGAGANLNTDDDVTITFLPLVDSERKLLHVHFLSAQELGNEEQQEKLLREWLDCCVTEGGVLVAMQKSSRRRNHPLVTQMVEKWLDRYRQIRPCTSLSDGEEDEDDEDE
inactive: [1]; compound concentration: 50uM -0.292 | [1]; compound concentration: 200uM -0.203 | [2]; compound concentration: 50uM -0.406 | [2]; compound concentration: 200uM 0.104 | [3]; compound concentration: 50uM -0.538 | [3]; compound concentration: 200uM -0.31 | [4]; compound concentration: 50uM -0.202 | [4]; compound concentration: 200uM 0.279 | [5]; compound concentration: 50uM 0.0945 | [5]; compound concentration: 200uM -0.4 | [6]; compound concentration: 0.78uM -0.0262 | [6]; compound concentration: 1.56uM 0.0502 | [6]; compound concentration: 3.13uM -0.0706 | [6]; compound concentration: 6.25uM 0.0502 | [6]; compound concentration: 12.5uM 0.00734 | [6]; compound concentration: 25uM -0.073 | [6]; compound concentration: 50uM -0.0421 | [6]; compound concentration: 100uM -0.161 | [6]; compound concentration: 200uM -0.304 | [7]; compound concentration: 0.78uM 0.0537 | [7]; compound concentration: 1.56uM -0.0707 | [7]; compound concentration: 3.13uM 0.111 | [7]; compound concentration: 6.25uM -0.134 | [7]; compound concentration: 12.5uM -0.0472 | [7]; compound concentration: 25uM -0.0247 | [7]; compound concentration: 50uM -0.136 | [7]; compound concentration: 100uM -0.218 | [7]; compound concentration: 200uM -0.262 | [8]; compound concentration: 0.78uM -0.114 | [8]; compound concentration: 1.56uM 0.117 | [8]; compound concentration: 3.13uM -0.00437 | [8]; compound concentration: 6.25uM -0.00155 | [8]; compound concentration: 12.5uM -0.143 | [8]; compound concentration: 25uM -0.115 | [8]; compound concentration: 50uM 0.0192 | [8]; compound concentration: 100uM -0.022 | [8]; compound concentration: 200uM -0.133 | [9]; compound concentration: 50uM -0.0637 | [9]; compound concentration: 200uM -0.0883 | [10]; compound concentration: 50uM -0.0341 | [10]; compound concentration: 200uM -0.418

UCHL1 (UniProt P09936)
UniProt P09936, sequence (P09936 whole entry, looked up): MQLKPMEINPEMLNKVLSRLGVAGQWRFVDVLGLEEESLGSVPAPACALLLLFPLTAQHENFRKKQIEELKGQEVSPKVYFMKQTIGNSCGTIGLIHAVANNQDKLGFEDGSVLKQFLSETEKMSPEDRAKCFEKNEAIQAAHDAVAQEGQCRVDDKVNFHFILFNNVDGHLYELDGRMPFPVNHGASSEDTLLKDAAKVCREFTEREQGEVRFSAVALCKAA
inactive: [1]; compound concentration: 50uM -0.0927 | [1]; compound concentration: 200uM 0.068 | [2]; compound concentration: 50uM -0.207 | [2]; compound concentration: 200uM -0.242 | [3]; compound concentration: 50uM -0.16 | [3]; compound concentration: 200uM -0.504 | [4]; compound concentration: 50uM -0.114 | [4]; compound concentration: 200uM 0.145 | [5]; compound concentration: 50uM 0.105 | [5]; compound concentration: 200uM 0.0647 | [6]; compound concentration: 0.78uM -0.218 | [6]; compound concentration: 1.56uM -0.0576 | [6]; compound concentration: 3.13uM -0.283 | [6]; compound concentration: 6.25uM -0.158 | [6]; compound concentration: 12.5uM -0.19 | [6]; compound concentration: 25uM -0.341 | [6]; compound concentration: 50uM -0.22 | [6]; compound concentration: 100uM -0.163 | [6]; compound concentration: 200uM -0.254 | [7]; compound concentration: 0.78uM -0.29 | [7]; compound concentration: 1.56uM -0.214 | [7]; compound concentration: 3.13uM -0.161 | [7]; compound concentration: 6.25uM -0.154 | [7]; compound concentration: 12.5uM -0.211 | [7]; compound concentration: 25uM -0.116 | [7]; compound concentration: 50uM -0.259 | [7]; compound concentration: 100uM -0.155 | [7]; compound concentration: 200uM -0.0847 | [8]; compound concentration: 0.78uM -0.211 | [8]; compound concentration: 1.56uM -0.304 | [8]; compound concentration: 3.13uM -0.239 | [8]; compound concentration: 6.25uM -0.187 | [8]; compound concentration: 12.5uM -0.239 | [8]; compound concentration: 25uM -0.196 | [8]; compound concentration: 50uM -0.16 | [8]; compound concentration: 100uM -0.204 | [8]; compound concentration: 200uM -0.267 | [9]; compound concentration: 50uM 0.0838 | [9]; compound concentration: 200uM 0.00983 | [10]; compound concentration: 50uM -0.262 | [10]; compound concentration: 200uM -0.45

VCPIP1 (UniProt Q96JH7)
UniProt Q96JH7, sequence (Q96JH7 whole entry): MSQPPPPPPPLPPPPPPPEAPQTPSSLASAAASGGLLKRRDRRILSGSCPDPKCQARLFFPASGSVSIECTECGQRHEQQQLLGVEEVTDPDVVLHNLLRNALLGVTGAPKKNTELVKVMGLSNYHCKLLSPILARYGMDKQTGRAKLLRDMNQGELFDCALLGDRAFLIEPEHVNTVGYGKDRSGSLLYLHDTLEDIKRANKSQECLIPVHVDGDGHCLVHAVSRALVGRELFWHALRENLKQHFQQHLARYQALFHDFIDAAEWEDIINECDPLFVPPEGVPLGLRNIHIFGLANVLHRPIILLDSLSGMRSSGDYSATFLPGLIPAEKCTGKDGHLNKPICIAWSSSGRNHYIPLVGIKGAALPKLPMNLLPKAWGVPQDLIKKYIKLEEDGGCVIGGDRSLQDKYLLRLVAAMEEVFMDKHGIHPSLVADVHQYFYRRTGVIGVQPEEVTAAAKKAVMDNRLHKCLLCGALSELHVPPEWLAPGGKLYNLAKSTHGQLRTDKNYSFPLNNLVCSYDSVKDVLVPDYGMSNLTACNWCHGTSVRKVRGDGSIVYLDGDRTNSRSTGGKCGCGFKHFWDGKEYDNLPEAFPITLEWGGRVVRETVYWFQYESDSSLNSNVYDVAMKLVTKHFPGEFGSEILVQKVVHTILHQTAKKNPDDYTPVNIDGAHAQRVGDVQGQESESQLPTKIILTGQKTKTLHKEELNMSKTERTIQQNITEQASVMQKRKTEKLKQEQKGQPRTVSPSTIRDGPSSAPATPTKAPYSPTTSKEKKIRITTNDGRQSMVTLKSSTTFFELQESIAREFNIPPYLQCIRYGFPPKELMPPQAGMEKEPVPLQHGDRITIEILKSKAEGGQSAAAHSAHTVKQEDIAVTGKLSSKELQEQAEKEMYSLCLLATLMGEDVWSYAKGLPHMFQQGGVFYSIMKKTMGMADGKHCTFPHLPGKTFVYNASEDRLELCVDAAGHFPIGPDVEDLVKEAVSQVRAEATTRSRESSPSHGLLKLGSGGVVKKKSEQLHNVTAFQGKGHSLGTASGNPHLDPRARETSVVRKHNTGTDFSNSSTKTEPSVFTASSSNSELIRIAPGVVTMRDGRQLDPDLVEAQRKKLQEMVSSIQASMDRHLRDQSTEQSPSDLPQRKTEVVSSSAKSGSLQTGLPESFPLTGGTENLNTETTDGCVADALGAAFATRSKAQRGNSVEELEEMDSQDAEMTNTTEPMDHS
active: [2]; compound concentration: 200uM -1.25 | [6]; compound concentration: 200uM -1.18 | [7]; compound concentration: 200uM -1.11
inactive: [1]; compound concentration: 50uM -0.0812 | [1]; compound concentration: 200uM -0.216 | [2]; compound concentration: 50uM -0.772 | [3]; compound concentration: 50uM -0.0798 | [3]; compound concentration: 200uM -0.257 | [4]; compound concentration: 50uM -0.273 | [4]; compound concentration: 200uM -0.459 | [5]; compound concentration: 50uM -0.59 | [5]; compound concentration: 200uM -0.809 | [6]; compound concentration: 0.78uM -0.0601 | [6]; compound concentration: 1.56uM -0.043 | [6]; compound concentration: 3.13uM -0.312 | [6]; compound concentration: 6.25uM -0.126 | [6]; compound concentration: 12.5uM -0.217 | [6]; compound concentration: 25uM -0.282 | [6]; compound concentration: 50uM -0.514 | [6]; compound concentration: 100uM -0.706 | [7]; compound concentration: 0.78uM -0.284 | [7]; compound concentration: 1.56uM -0.221 | [7]; compound concentration: 3.13uM -0.211 | [7]; compound concentration: 6.25uM -0.266 | [7]; compound concentration: 12.5uM -0.486 | [7]; compound concentration: 25uM -0.463 | [7]; compound concentration: 50uM -0.588 | [7]; compound concentration: 100uM -0.763 | [8]; compound concentration: 0.78uM -0.0679 | [8]; compound concentration: 1.56uM -0.261 | [8]; compound concentration: 3.13uM -0.266 | [8]; compound concentration: 6.25uM -0.105 | [8]; compound concentration: 12.5uM -0.162 | [8]; compound concentration: 25uM -0.176 | [8]; compound concentration: 50uM -0.258 | [8]; compound concentration: 100uM -0.566 | [8]; compound concentration: 200uM -0.808 | [9]; compound concentration: 50uM -0.123 | [9]; compound concentration: 200uM -0.724 | [10]; compound concentration: 50uM -0.514 | [10]; compound concentration: 200uM -0.602

USP10 (UniProt Q14694)
UniProt Q14694, sequence (Q14694 whole entry): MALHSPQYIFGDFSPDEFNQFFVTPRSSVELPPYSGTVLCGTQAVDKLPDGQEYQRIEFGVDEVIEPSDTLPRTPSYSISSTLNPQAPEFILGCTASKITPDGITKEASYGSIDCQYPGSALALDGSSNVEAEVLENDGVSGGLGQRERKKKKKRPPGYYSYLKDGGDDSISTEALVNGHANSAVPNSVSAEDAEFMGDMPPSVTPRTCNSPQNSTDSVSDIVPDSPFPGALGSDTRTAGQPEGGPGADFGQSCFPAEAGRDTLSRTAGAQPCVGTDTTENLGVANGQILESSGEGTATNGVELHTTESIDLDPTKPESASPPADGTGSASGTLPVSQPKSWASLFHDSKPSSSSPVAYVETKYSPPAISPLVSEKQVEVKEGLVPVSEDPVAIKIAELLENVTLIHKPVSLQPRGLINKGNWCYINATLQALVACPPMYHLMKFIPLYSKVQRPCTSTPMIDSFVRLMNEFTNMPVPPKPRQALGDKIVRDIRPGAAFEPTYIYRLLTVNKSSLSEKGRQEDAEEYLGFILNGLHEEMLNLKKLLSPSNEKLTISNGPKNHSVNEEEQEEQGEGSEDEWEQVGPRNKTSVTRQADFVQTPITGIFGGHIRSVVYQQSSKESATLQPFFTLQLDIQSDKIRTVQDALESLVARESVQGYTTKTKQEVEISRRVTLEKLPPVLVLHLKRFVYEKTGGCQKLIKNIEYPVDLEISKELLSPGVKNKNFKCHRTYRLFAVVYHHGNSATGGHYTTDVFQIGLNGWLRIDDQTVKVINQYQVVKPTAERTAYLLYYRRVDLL
inactive: [1]; compound concentration: 50uM -0.19 | [1]; compound concentration: 200uM -0.0252 | [2]; compound concentration: 50uM -0.181 | [2]; compound concentration: 200uM -0.0808 | [3]; compound concentration: 50uM -0.0803 | [3]; compound concentration: 200uM -0.275 | [4]; compound concentration: 50uM -0.122 | [4]; compound concentration: 200uM 0.147 | [5]; compound concentration: 50uM 0.0122 | [5]; compound concentration: 200uM 0.0383 | [6]; compound concentration: 0.78uM -0.0342 | [6]; compound concentration: 1.56uM -0.0587 | [6]; compound concentration: 3.13uM -0.0649 | [6]; compound concentration: 6.25uM -0.0649 | [6]; compound concentration: 12.5uM -0.132 | [6]; compound concentration: 25uM -0.0689 | [6]; compound concentration: 50uM -0.0491 | [6]; compound concentration: 100uM -0.183 | [6]; compound concentration: 200uM -0.0607 | [7]; compound concentration: 0.78uM -0.0933 | [7]; compound concentration: 1.56uM -0.139 | [7]; compound concentration: 3.13uM -0.0782 | [7]; compound concentration: 6.25uM -0.0824 | [7]; compound concentration: 12.5uM -0.0687 | [7]; compound concentration: 25uM -0.0178 | [7]; compound concentration: 50uM 0.00497 | [7]; compound concentration: 100uM -0.08 | [7]; compound concentration: 200uM -0.0678 | [8]; compound concentration: 0.78uM -0.0203 | [8]; compound concentration: 1.56uM -0.0495
